According to PubChem BioAssay AID686979 (National Center for Advancing Translational Sciences (NCATS), 2013):
Hit rate of the full screen: of about 420,000 compounds, about 50,000 (12%) were called active. Another 26% or so got no clear call; they are omitted. This is one part of a sample in which actives are shown more often than they occur. Calls come from the whole dose curve; as a rule, active = well fitted inhibition curve with a large enough effect; inconclusive = small, poorly fitted or top-dose-only effect; inactive = flat fitted curve, though single readings scatter.

assay: qHTS for Inhibitors of human tyrosyl-DNA phosphodiesterase 1 (TDP1): qHTS in cells in presence of CPT; details: chicken DT40 Tdp1-/-;hTDP1 cells + 20 nM CPT, ATP luminescence, 48 h; series mostly up to 46.2 µM; activity change, negative = growth inhibition: at the top concentration; note: nearly all actives have a fitted effect of over 55% in size
Outline: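 Chicken DT40 Tdp1-/- cells stably complemented with human TDP1 were seeded at 400 cells/well in medium containing 20 nM camptothecin, exposed to pin-transferred compounds, and grown at 37 °C for at least 48 hr. Viability was read as ATP luminescence.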
% is set by controls: 0 for no effect and ±100 for the full control effect; potency is the fitted concentration of half-maximal effect.

| SMILES | activity change, negative = growth inhibition | Potency |
| --- | --- | --- |
| O=C(CO/N=C/c1ccccc1O)NNC(=O)c1ccccc1Cl |  | 0.461 µM (active) |
| COc1ccc(/C=C/c2noc(-c3ccccc3OC(C)=O)n2)cc1 | 0.465% (inactive) |  |
| COC(=O)c1ccccc1NC(=S)NC(=O)c1ccccc1F | -10.3% (inactive) |  |
| O=C(CSc1nnc(-c2ccccn2)n1-c1ccccc1)Nc1ccc2c(c1)OCO2 | 1.97% (inactive) |  |
| CC(OC(=O)/C=C/c1ccccc1)C(=O)NC1CCCCC1C (stereo unspecified) | -15.4% (inactive) |  |
| CN(CC(=O)Nc1cccc(F)c1)C(=O)CC1CCCC1 | -4.08% (inactive) |  |
| COC(C[C@@H](O)C[C@@H](O)[C@H](C)OCc1ccccc1)OC | 12.1% (inactive) |  |
| CSc1nc(Nc2ccc(F)cc2)cc(-c2ccccc2)n1 |  | 14.6 µM (active) |
| CNS(=O)(=O)c1ccc(NC(=O)Nc2ccc3c(c2)OCO3)cc1 | -8.43% (inactive) |  |
| Cc1cc(C)cc(OCC(=O)NC(C)c2ccccc2)c1 (stereo unspecified) | -1.12% (inactive) |  |
| O=C(OCC(=O)N1CCN(C(=O)c2ccco2)CC1)c1c(Cl)cccc1Cl | -3.35% (inactive) |  |
| CC(C)Oc1ccc(Cc2n[nH]c(=S)n2Cc2ccccc2)cc1Cl | -11.9% (inactive) |  |
| Cc1ccnc(NC(=O)CCNS(=O)(=O)c2ccc(C)c(C)c2)c1 | 13% (inactive) |  |
| Cc1cccc(C(=O)OCC(=O)Nc2sccc2C(N)=O)c1C | 6.25% (inactive) |  |
| O=S(=O)(c1cccc(C(F)(F)F)c1)N1CCN(c2nc(-c3cccs3)nc3ccccc23)CC1 | 4.24% (inactive) |  |
| Cc1cc(C(F)F)nn1CC(=O)NC1CCCCCC1 | 3.43% (inactive) |  |
| COc1cc(C(=O)N2CCN(C)CC2)cc(OC)c1OC | 9.33% (inactive) |  |
| CCOC(=O)c1cnc2[nH]c3ccccc3n2c1=O | 5.8% (inactive) |  |
| O=C(O)c1ccccc1-c1ccccc1C(=O)NCCc1ccccc1 | 13.9% (inactive) |  |
| COc1ccc(-c2nc3ccccc3c(=O)n2CCc2ccc(O)cc2)cc1 |  | 14.6 µM (active) |
| COc1cc(NC(=O)COc2ccccc2Cl)ccc1NC(=O)C(C)C | -20% (inactive) |  |
| Cc1cc([N+](=O)[O-])ccc1NC(=O)C1CCCO1 (stereo unspecified) | 0.207% (inactive) |  |

| SMILES | activity change, negative = growth inhibition | Potency |
| --- | --- | --- |
| CCN1CCN(C(c2ccc(C)cc2)c2c(O)cc(C)n(Cc3ccco3)c2=O)CC1 (stereo unspecified) | 4.97% (inactive) |  |
| CCCC/S(C)=N/S(=O)(=O)c1ccc(C)cc1 (stereo unspecified) | 20% (inactive) |  |
| CC1(C(=O)Nc2ccccc2Br)CCN1C(=O)CC1CC1 (stereo unspecified) | -2.61% (inactive) |  |
| CN(C)c1nnnn1-c1ccc(Cl)cc1 | 0.0585% (inactive) |  |
| Cc1ccc2c(c1)N(CC(=O)N1CCOCC1)C(=O)CO2 | 18.3% (inactive) |  |
| Cc1ccc2c(c1)N(C(=O)Nc1ccc(Br)cc1F)CCO2 | 2.15% (inactive) |  |
| COc1ccc(Cl)cc1-n1c(CCC(=O)O)ccc1-c1ccc(C)cc1 | -20.6% (inactive) |  |
| CCN1C(=NCC(C)C)N[C@@H](CCc2ccccc2)[C@H](C(=O)NCC(C)C)[C@H]1C |  | 13 µM (active) |
| Cc1ccc(CNC(=O)Cc2cn(C)c3ccccc23)cc1 | 18.9% (inactive) |  |
| Nn1cnnc1N/N=C/c1cc([N+](=O)[O-])c(Cl)cc1Cl | 1.95% (inactive) |  |
| CC1(C)CC(=O)C(C=NCCN2CCN(C(=S)Nc3cccc(Cl)c3)CC2)=C(O)C1 | 0.286% (inactive) |  |
| O=C(NC(c1ccc(-c2ccccc2)cc1)c1cnccn1)C1CCN(CCOc2ccc(Cl)cc2Cl)CC1 (stereo unspecified) |  | 16.4 µM (active) |
| CCOC(=O)CSc1nnc(CNc2ccc(F)cc2)o1 | -0.543% (inactive) |  |
| CCOC(=O)C1CCN(c2ncnc3c2oc2ccc(Br)cc23)CC1 | -22.5% (inactive) |  |
| O=C1OC(Cc2ccccc2)C(c2ccccc2)C1=O (stereo unspecified) | -6.46% (inactive) |  |
| O=C(N/N=C/c1cccnc1)c1cc2ccccc2cc1O | -19.2% (inactive) |  |
| Cc1ccc(C(=O)N2CCN(C(=O)N3CCOCC3)CC2)cc1 | -0.646% (inactive) |  |
| O=C(c1cc(-c2ccc(O)cc2)on1)N1CCCc2ccccc21 | -19.2% (inactive) |  |
| CC(=O)Cc1nsc(NC(=O)c2ccc(Cl)cc2Cl)n1 | 11.2% (inactive) |  |
| CCN(C(=O)COC(=O)c1sccc1C)c1c(N)n(Cc2ccccc2)c(=O)[nH]c1=O | -1.38% (inactive) |  |
| COc1ccc(-c2cc(C)nc3nc(N)nn23)cc1 | -13.2% (inactive) |  |
| CCOCCCNC(=O)C1(O)c2cc(Br)ccc2NC(=O)N1c1ccc(C)c(C)c1 (stereo unspecified) | 9.66% (inactive) |  |

| SMILES | activity change, negative = growth inhibition | Potency |
| --- | --- | --- |
| COc1ccc(-n2ncc3c2CC(C)(C)CC3NC(=O)CCc2c(C)noc2C)cc1 (stereo unspecified) | -14.8% (inactive) |  |
| O=C(/C=C/c1cn(CC(O)CN2CCc3ccccc32)c2ccccc12)c1ccc(Br)cc1 (stereo unspecified) |  | 18.4 µM (active) |
| CCOc1ccc(C(=O)Nc2ccc(CN3CCOCC3)cc2)cc1Cl | -16.5% (inactive) |  |
| O=C1CCc2cc(S(=O)(=O)Nc3ccc(C(F)(F)F)cc3)cc3c2N1CC3 | -19% (inactive) |  |
| Cc1ccc(C(=O)N/C(=C\c2cn(S(=O)(=O)N(C)C)c3ccccc23)C(=O)N2CCCC2)cc1 |  | inactive |
| CCOc1ccc(N(CC)C(=O)C2CCN(S(=O)(=O)c3cccc4nonc34)CC2)cc1 | -25.8% (inactive) |  |
| CCCC/C(C)=N/NC(=O)NC1CCCCC1 | -4.55% (inactive) |  |
| Cc1[nH]c(C)c(S(=O)(=O)N2CCC(C)CC2)c1C(=O)N1CCCC1 | -6.25% (inactive) |  |
| COc1ccc(CCNCc2c(-c3ccccc3)n(C)c3ccccc23)cc1 |  | 16.4 µM (active) |
| CC(C)Oc1ccc(/C=C(\NC(=O)/C=C/c2ccco2)C(=O)NCCc2nc3ccccc3[nH]2)cc1 |  | 18.4 µM (active) |
| COc1ccc(CN2CCc3nc(Nc4ccccc4)ncc3C2)c(OC)c1OC |  | 16.4 µM (active) |
| CSc1ccccc1NC(=O)CCS(=O)(=O)c1nc(-c2cccs2)cc(C(F)(F)F)n1 |  | 10.3 µM (active) |
| CCn1c(=O)c2cc(C(=O)Nc3cccc(C(C)=O)c3)sc2c2ccccc21 | -18.9% (inactive) |  |
| CCOC(=O)c1cc2c(=O)n3ccccc3nc2n(CCCOC)c1=NC(=O)C(C)(C)Oc1ccc(Cl)cc1 | -18.4% (inactive) |  |
| Cc1cccc(N2C(=O)N3[C@H](c4ccc(F)cc4)[C@@H]4C(=O)N(C5CCCCC5)C(=O)[C@@H]4[C@]3(Cc3ccccc3)C2=O)c1 | -2.11% (inactive) |  |
| Cc1[nH]c2ccc(C(=O)N3CCN(C)CC3)cc2c1C | 7.95% (inactive) |  |
| O=C(COC(=O)c1ccc(F)c(S(=O)(=O)N2CCOCC2)c1)NCc1ccc2c(c1)OCO2 | -23% (inactive) |  |
| COc1ccc(-c2nn(-c3ccccc3)cc2/C=N/Nc2ccccn2)cc1OC |  | 7.31 µM (active) |
| O=C(CCl)N(Cc1cccc([N+](=O)[O-])c1)c1cccc(Cl)c1 |  | 2.31 µM (active) |
| CCOc1ncccc1C(=O)OCC(=O)c1c[nH]c2ccccc12 | -25.7% (inactive) |  |
| Cc1ccc(CNC(=O)c2c(-c3ccccc3)noc2C)cc1 | 8.05% (inactive) |  |
| CCCCN(CC(=O)NC(C)(C)C)C(=O)C(=O)Nc1ccc2c(c1)OCCO2 | 1.35% (inactive) |  |
